Measurements published in PubChem BioAssay AID777 (Sanford-Burnham Center for Chemical Genomics, 2007).
Hit rate of the full screen: of about 96,000 compounds, about 19,000 (20%) were called active.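 Rule for the calls: active = blocking of liver enzyme CYP2C9 beyond about 50% at 5 µM (limit read from the data); inactive = the rest.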 The list is a sample of the results.

target: Cytochrome P450 2C9 (Homo sapiens) (UniProt P11712); test: blockers of cytochrome P450 2C9 activity – biochemical, luminescence, ADME assay, primary screen (AID 777); conditions: CYP2C9 Supersomes, luciferin-H conversion, at 5 µM, stronger effect = higher value
Sequence (P11712 whole entry, looked up): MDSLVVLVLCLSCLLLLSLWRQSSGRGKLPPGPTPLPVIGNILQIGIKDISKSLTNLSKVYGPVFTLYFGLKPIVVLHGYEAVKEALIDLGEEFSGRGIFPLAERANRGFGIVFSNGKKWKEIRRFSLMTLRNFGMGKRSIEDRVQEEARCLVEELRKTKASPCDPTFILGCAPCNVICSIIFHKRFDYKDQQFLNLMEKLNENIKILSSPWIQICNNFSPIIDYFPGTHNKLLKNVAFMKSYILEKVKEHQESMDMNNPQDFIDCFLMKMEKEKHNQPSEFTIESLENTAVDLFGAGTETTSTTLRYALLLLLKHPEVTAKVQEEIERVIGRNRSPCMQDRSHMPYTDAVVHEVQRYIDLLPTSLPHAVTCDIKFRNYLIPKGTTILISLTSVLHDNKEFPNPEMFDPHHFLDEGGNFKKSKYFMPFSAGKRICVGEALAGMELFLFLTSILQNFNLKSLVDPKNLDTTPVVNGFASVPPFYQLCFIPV

inhibition, active:
Cc1nn(-c2ccccc2)c2sc(C(=O)N(Cc3ccco3)C(C)C(=O)NC(C)(C)C)cc12 (centres undefined) 65.2%
CCOC(=O)c1cccc(NC(=O)C2CCCN(S(=O)(=O)c3cnc[nH]3)C2)c1 (centres undefined) 95.6%
Cc1ccc(-c2nn(-c3ccccc3)cc2/C=N/NC(=O)c2ccc3c(c2)OCO3)cc1 76.1%
Cc1cc(C)c2[nH]c(=O)c(C(c3nnnn3Cc3ccc4c(c3)OCO4)N3CCCC3)cc2c1 (centres undefined) 86.7%
COc1cccc(-c2nn(C)c3sc(C(=O)N4CCN(c5ccccc5)CC4)cc23)c1 68.5%
COC(=O)c1sccc1NC(=O)CSc1ccccc1NS(=O)(=O)c1cc(Cl)ccc1Cl 84.2%
Cc1ccc(S(=O)(=O)Nc2ccc3ncccc3c2)cc1 84.1%
Cc1ccc(C(=O)c2c(NC(=O)c3ccncc3)sc3c2CCCC3)cc1 67.8%
Nc1ccc(-c2nnc(-c3ccc(-c4ccccc4)cc3)o2)cc1 78.7%
N#CCCN1CCN(S(=O)(=O)c2ccc(S(=O)(=O)NC3CCCCC3)cc2)CC1 58%
Cc1cccc(C(=O)N2CCCN(C(=O)c3cccc(C)c3)CC2)c1 70.4%
O=C(C(Cc1ccccc1)n1cccc1)N1CCN(C2CCCCC2)CC1 (centres undefined) 94%
C/C(=N\NS(=O)(=O)c1cccc([N+](=O)[O-])c1)c1cc2ccccc2o1 91.4%
C=CCn1c(SCc2cc(C(=O)OC)c(C)o2)nnc1-c1ccncc1 57.4%
CCOc1cccc(=O)c2c(C)n(CC3CCCO3)c(C)c12 (centres undefined) 59.7%
CCOC(=O)c1nnn(-c2nonc2-n2cccc2)c1CN1CCC(C(=O)OCC)CC1 94.8%
O=C(c1ccccc1)C(Cn1cncn1)C(Sc1ccccc1)c1ccccc1 (centres undefined) 98.5%
COc1ccc(NS(=O)(=O)c2ccc(NC(=S)NC(=O)CC(C)C)cc2)cc1 54.8%
NC(=O)c1ccsc1NC(=O)c1ccco1 61.4%

inhibition, inactive:
Cc1ccsc1-c1nc(CSCC(=O)NCCN2CCCC2)c(C)o1 7.3%
CC(=O)N1CCN(C(=O)Nc2cccc(C(F)(F)F)c2)CC1 4.5%
CN(C)c1nc(N)nc(CSc2ccccn2)n1 -8.3%
CCN(CC)CCNC(=O)C1c2ccccc2C(=O)N(C)C1c1cn(C)c2ccccc12 (centres undefined) 1.7%
S=c1[nH]nc(-c2ccco2)n1/N=C/c1ccc(Br)s1 -24.6%
CCC1C(C#N)=C(SC)NC2=C1C(=O)CC(C)(C)C2 (centres undefined) 19%
COc1ccc(CCNC(=O)CCn2c(=O)oc3ccccc32)cc1OC 8.1%
Cc1cc(NC(=O)Nc2ccccc2)n(-c2ccccc2)n1 14.5%
CC(=O)N1CCN(C(=O)c2cccc(S(=O)(=O)Nc3ccc(C)cc3)c2)CC1 0.3%
COc1cccc(-c2nnc(SCCOc3ccc4c(C)cc(=O)oc4c3)o2)c1 42.3%
COc1ccc(C(=S)Nc2ccccc2)cc1 15%
Cn1c(NC(=O)c2ccco2)c(-c2ccccc2Cl)c(=O)c2ccccc21 -3.7%
Cc1c(C(=O)NCc2ccccc2)cnn1-c1ccccc1 -4%
Cc1nn(Cc2ccc(F)cc2)c(C)c1NC(=O)c1noc2c1CCc1ccccc1-2 -1.9%
COc1ccc(-c2nnn(Cc3nc(N)nc(N4CCCCC4)n3)n2)cc1 17.3%
Cc1ccc(-c2nnc(C)c(N3CC(C)OC(C)C3)n2)cc1 (centres undefined) 17.3%
CCc1ccccc1NC1c2ccccc2C(=O)N1c1cccnc1 (centres undefined) 15.2%
CC(=O)c1cc(-c2ccccc2)[nH]c1N1CCCC1 12.9%
Cc1nn(C)c(C)c1S(=O)(=O)N1CCc2ccccc21 -33.4%
CC(=O)CCS(=O)(=O)c1ccc(C)c(C)c1 -62.6%
Nc1ccc(C(=O)OCC(=O)NC2CCCc3ccccc32)cc1[N+](=O)[O-] (centres undefined) -4.1%
O=C(OCC(=O)N1CCCC1)c1ccco1 5.6%
O=c1ccc2cc(S(=O)(=O)N3CCN(c4ccccc4)CC3)ccc2o1 5.5%
Cc1ccc(NC(=O)NCC(c2cccnc2)N2CCOCC2)cc1 (centres undefined) 2.5%
Cc1ccc(CNC(=O)C2CC(=O)N(C3CCCCCCC3)C2)cc1 (centres undefined) -1.3%
CCOC(=O)N1CCC(Nc2c(NCCCN3CCN(CC)CC3)c(=O)c2=O)CC1 -19.9%
CCOC(=O)C1(C(F)(F)F)N=C(N(C)C)OC(N(C)C)=N1 5.6%
COc1ccc(-c2csc3nc(-c4ccccc4F)oc(=O)c23)cc1OC -1.8%
O=C(NC1CCCC1)c1ccc(Br)s1 33.9%
Cc1nn(-c2ccccc2)c2c1C(=O)NC(=O)C(C)(C)C2 14.9%
CC(=O)Nc1ccc(NC(=O)c2sc3nc4c(c(-c5ccc(C)cc5)c3c2N)CCC4)cc1 -4.6%
CCC(c1nnnn1Cc1ccco1)N(CCc1ccccc1)Cc1cc2cccc(C)c2[nH]c1=O (centres undefined) 29%
Fc1ccc(N2N=C(c3cccs3)CC2c2ccco2)c(F)c1 (centres undefined) 15.7%
Cn1c(C(=O)OC(C(=O)NC2CCCCC2)c2ccccn2)cc2sccc21 (centres undefined) -7.2%
O=C(COc1ccc(Cl)cc1)NCCC1=CCCCC1 40.4%
COc1cccc(NC(=O)Cc2ccc(C)cc2)c1 21.1%
O=C(NCc1ccco1)C1CCCN(S(=O)(=O)c2ccccc2)C1 (centres undefined) 30.4%
CC(C)C(=O)NC(=S)Nc1ccccc1F 20.1%
CC(C)Oc1ccc(Oc2ccc(C(F)(F)F)cn2)cc1 23.3%
Cc1ccc(-c2cc(C(=O)N/N=C/C=C/c3ccco3)c3ccccc3n2)cc1C 34%
COc1ccc2[nH]c3c(=O)n(Cc4ccco4)cnc3c2c1 26%
Cc1ccc(C(=O)Nc2c(C#N)c(C)c(C)n2Cc2ccccc2)cc1 22.4%
O=C(CN1CCSCC1)N/N=C/c1ccc(F)cc1 17.1%
Cc1cccc(NC(=O)C2CCN(S(=O)(=O)c3cccc4cccnc34)CC2)c1 -180%
COC(C)(C)[C@]12CC(O)(C(C)C)ON1[C@H]1CCCCC1N2O (some centres undefined) -1.4%
CCc1cc(Br)ccc1NC(=O)C1CCCO1 (centres undefined) -2.1%
COc1ccc2c(Cl)c(C(=O)NCc3ccco3)sc2c1 -31.6%
N#Cc1nc(N)nc(N(c2ccccc2)c2ccccc2)n1 19.9%
O=C1C2C3C=CC(C4CC34)C2C(=O)N1/N=C/c1ccc(-c2ccccc2[N+](=O)[O-])o1 (centres undefined) 36.8%
COc1ccc(C(=O)NN(C)c2nc(-c3ccccc3)cc(C)c2S(C)(=O)=O)cc1 13.3%
COC(=O)Cn1nc(-c2ccccc2)c2cc(Cl)ccc21 25.2%
CC(=O)CSc1nnc(CSc2ncccn2)n1C1CCCCC1 -10.7%
C=CCC(NCCCO)c1cccc(OC)c1OC (centres undefined) -26.1%
COC(=O)c1ccc(Oc2nc(Nc3ccc(F)cc3)nc(N3CCCC3)n2)cc1 31.9%
CCOC(=O)c1nn(-c2cccc(C)c2)cc1C(=O)c1ccccc1 33.5%
Cc1c(Cl)c([N+](=O)[O-])nn1Cc1ccc(C(=O)N/N=C\c2cc(Cl)ccc2O)o1 41.2%
Cc1ccn2cc(-c3nonc3C)cc2c1 15.3%
COCc1nc2ccccc2n1Cc1ccccc1Br 14.7%
Cc1cc(NC(=O)COc2ccc(Cl)cc2Cl)n(CCC#N)n1 16.2%
O=c1cc(-c2ccccc2)nc(N2CCCCC2)[nH]1 -5.8%
Fc1ccccc1/C=C1\CCCC2=C1Nc1ncnn1C2c1ccccc1F (centres undefined) 43.9%
CN1CCN(c2ccc(NC(=O)COc3ccc(Cl)cc3Cl)cc2)CC1 -16.8%
Cc1ccc(NC(=O)C2CC(c3ccc(F)cc3)=NO2)cc1 (centres undefined) 22.1%
Cn1sc(NC(=O)c2ccccc2)nc1=O 19.9%
O=C(Nc1ccccc1F)C1C2C=CC3(O2)C1C(=O)N(c1cccnc1)C3C(=O)NC1CCCCC1 (centres undefined) -11.1%
Cc1ccc(-n2c(C)cc(/C=N/Nc3ccc([N+](=O)[O-])cn3)c2C)c(C)c1 13.3%
CCOC(=O)c1ccc(N2C(=O)CC(N3CC(C)OC(C)C3)C2=O)cc1 (centres undefined) 5.1%
O=C(CSc1c2c(nc3ccc(Cl)cc13)CCCC2)NCc1ccco1 48.3%
CC1(C)CC(=O)C2=C(C1)N=C1SCCC(=O)N1C2c1ccc(C(F)(F)F)cc1 (centres undefined) -19.2%
CCN(CC)Cc1c(C(=O)OC)nnn1-c1nonc1N -22.1%
N#CC(=C1CCCC1)c1nc(-c2ccc(Cl)cc2)cs1 -6.8%
Cc1ccc(-n2c(N)c(C(=O)N3CCOCC3)sc2=S)c(C)c1 8.6%
CCOc1ccccc1NC(=O)C1CCC(CNc2c(N3CCOCC3)c(=O)c2=O)CC1 (centres undefined) -30.1%
COc1ccc(CN2C(=O)CN=C2Nc2ccc(C)cc2C)cc1 31.5%
COc1ccc(C2N=C(N)N=C(N)N2c2ccccc2)cc1OC (centres undefined) -7%
